Source: PubChem (several laboratories)
Shown is part of a subset that was picked to be rich in hits.
Candida biofilm = clotrimazole potentiators killing Candida biofilms, primary screen, with clotrimazole, Alamar Blue; C. albicans biofilm + clotrimazole; inhibition, % at 6 µM; 0.14% of 85,000 active; AID 834, 2007;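 active = inhibition above 20%; inactive = inhibition below 20%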;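 note: preformed 24 hr biofilms exposed to compound for 48 hr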
DAT uptake mod = changed hDAT dopamine uptake under cocaine IC80, either direction, primary screen, cocaine antagonist project, cell-based, LLC-PK1 hDAT, [14C]-dopamine uptake, MLSMR; 1.3% of 110,000 active; Sodium-dependent dopamine transporter (Homo sapiens), Q01959; B-score at 10 µM; LLC-PK1 hDAT cells, [14C]-dopamine uptake with cocaine IC80; actives deviate in either direction; AID 449768, 2010;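 active = Z score or B-score, a plate-position-corrected score, falls beyond the plate's 99.7% confidence bounds, in either direction; inactive = both scores lie inside the 99.7% bounds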
PLAP activator = PLAP enzyme activators, biochemical, luminescence, HTS. Alkaline phosphatase, placental type (Homo sapiens), P05187. purified PLAP enzyme, luminescent substrate read-out; hits give high values. activation fold at 20 µM. 1.2% of 96,000 active; in the data active = activation fold above about 2
HePTP inh = inhibitors of human HePTP phosphatase, primary screen, biochemical, absorbance, leukemia target | recombinant HePTP phosphatase activity, OD absorbance | Tyrosine-protein phosphatase non-receptor type 7 (Homo sapiens), P35236 | 0.64% of 110,000 active | AID 521, 2006 | inhibition, % at 20 µM; in the data active = inhibition above about 50%
TNAP act DEA = human TNAP enzyme activators, primary screen, biochemical, luminescent, intermediate phosphate acceptor level; Alkaline phosphatase, tissue-nonspecific isozyme (Homo sapiens), P05186; purified TNAP, CDP-star luminescence, 100 mM DEA, 30 min; hits give high values; scale: 0 levamisole-inhibited, 1 vehicle-only enzyme; activation factor at 20 µM; 64,000 tested, under 10 active;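 active = activation factor of at least 2 at 20 µM, relative to controls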
Target sequence (P05186 whole entry, looked up): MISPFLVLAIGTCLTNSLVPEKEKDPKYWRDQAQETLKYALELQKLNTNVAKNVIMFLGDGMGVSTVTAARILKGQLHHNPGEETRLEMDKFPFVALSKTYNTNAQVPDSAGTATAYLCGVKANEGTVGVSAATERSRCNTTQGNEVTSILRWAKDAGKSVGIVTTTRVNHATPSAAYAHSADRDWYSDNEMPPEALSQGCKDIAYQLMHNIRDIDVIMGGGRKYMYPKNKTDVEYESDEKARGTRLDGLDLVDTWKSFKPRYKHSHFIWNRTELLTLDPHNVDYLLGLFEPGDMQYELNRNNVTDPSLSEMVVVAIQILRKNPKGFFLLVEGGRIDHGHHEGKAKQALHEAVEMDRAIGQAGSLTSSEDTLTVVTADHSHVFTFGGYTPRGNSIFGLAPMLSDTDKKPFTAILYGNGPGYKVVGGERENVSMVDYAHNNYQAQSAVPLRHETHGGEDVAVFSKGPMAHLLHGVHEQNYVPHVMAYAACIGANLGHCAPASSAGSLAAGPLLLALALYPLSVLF
D1 mod = D1 CRE-luciferase signal change, two-sided – cell-based, HEK293 D1, dopamine EC30, D1 allosteric modulator project, primary screen; D(1A) dopamine receptor (Homo sapiens), P21728; dopamine EC30 potentiation; actives deviate in either direction; 5.9% of 58,000 active; B-score at 10 µM;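 active = luminescence count or its row- and column-corrected plate score outside the 99.7% band of the plate's sample wells, on either side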
Hits are given with their value; i = inactive; nt = no result shown.

SMILES	Candida biofilm	DAT uptake mod	PLAP activator	HePTP inh	TNAP act DEA	D1 mod
NC(=O)SCC(=O)Nc1ccccc1Cl	nt	nt	nt	i	nt	nt
O=C(CN1CCN(c2ccccn2)CC1)Nc1cc(C(F)(F)F)ccc1Cl	i	i	i	i	i	i
N#C/C(=C/c1ccc(I)o1)C(=O)Nc1ccccc1Cl	nt	nt	nt	i	nt	nt
CCN(Cc1nc2ccccc2c(=O)[nH]1)Cc1nc2cc(OC)c(OC)cc2c(=O)[nH]1	i	i	2.2	i	i	i
CCCOC(=O)c1ccc(Oc2cn[nH]c2-c2ccc(OC)cc2O)cc1	i	nt	2.9	i	i	i
CC(c1ccccc1)N1CCn2c(nc3cc(NC(=O)NC4CCCCC4)ccc32)C1 (stereo not drawn)	i	i	2.9	nt	nt	nt
Cc1ccccc1OCC(O)Cn1c(=N)n(CCN2CCOCC2)c2ccccc21 (stereo not drawn)	i	i	i	nt	nt	-4.9
CCOc1ccc(N(C(C)C(=O)NCc2ccco2)S(C)(=O)=O)cc1 (stereo not drawn)	i	i	2	nt	nt	nt
Cc1cc(C)cc(OCCCNCCO)c1	nt	nt	nt	i	nt	nt
CCOC(=O)CCCCC(=O)c1[nH]c(=O)[nH]c1CSc1nc(C)cc(C)n1	i	i	2	i	i	nt
Cc1ccc(Cl)cc1Nc1nc(-c2sc(NC(=O)c3cccc(Cl)c3)nc2C)cs1	nt	i	i	nt	nt	nt
CC(C)OC(=O)c1c(N)sc2c1CCCC2	i	nt	nt	i	i	11
CC1=C(C(=O)OC(C)C)C(c2ccccn2)C2=C(CC(C)(C)CC2=O)N1 (stereo not drawn)	nt	nt	nt	i	nt	nt
CC(C)N=C(NC#N)SCc1ccccc1F	i	-8.5	i	i	i	i
CCOC(=O)c1c(NC(=O)CSc2nnc(-c3ccco3)o2)sc(C(C)=O)c1C	i	i	i	i	i	i
COc1ccccc1NC(=O)CN1CCN(CC(=O)Nc2ccc3c(c2)OCCO3)CC1	nt	3.1	i	i	i	i
C=C(C)COc1ccc(-c2[nH]ncc2Oc2ccccc2OC)c(O)c1	i	i	2	i	i	i
CCCn1c(C(O)c2ccc(OCc3ccccc3)c(OC)c2)nc2ccccc21 (stereo not drawn)	nt	nt	nt	i	nt	nt
O=C(CN(Cc1ccccc1)S(=O)(=O)c1ccc(Cl)cc1)Nc1ccccc1	nt	nt	nt	i	nt	nt
COc1ccc(OC)c(/C=C2\C(=O)N(c3ccc(S(N)(=O)=O)cc3)N=C2C)c1	nt	nt	nt	67.7	nt	nt
COc1cc(SC)ccc1C(=O)Nc1ccc2c(c1)OCCO2	i	3.4	i	i	i	-4.2
O=S(=O)(NC1CCCCC1NCc1ccco1)c1ccc(Cl)cc1 (stereo not drawn)	nt	i	i	i	i	-2.3
CN1CCN(Cc2cc(CSc3ccccc3)c3cccnc3c2O)CC1	nt	nt	nt	i	nt	nt
CCN(c1cccc(C)c1)c1ncnc2nc[nH]c12	i	i	i	i	i	i
CCN1CCN(c2ccc(NC(=O)CCc3c(C)nc4c(-c5ccccc5)c(C)nn4c3C)cc2)CC1	nt	2.5	i	nt	nt	nt
SMILES	Candida biofilm	DAT uptake mod	PLAP activator	HePTP inh	TNAP act DEA	D1 mod
CCC(C)n1cnc2c(c1=O)c1nc3ccccc3nc1n2-c1ccc2c(c1)OCCO2 (stereo not drawn)	i	nt	i	i	i	i
COC(=O)c1sccc1NC(=O)c1cccc(Br)c1	nt	nt	nt	i	nt	nt
Cc1cc(C)n2nc(C(=O)OCC(=O)Nc3ccc4c(c3)OCO4)nc2n1	i	i	i	i	i	-4.9
CCN(CC)c1ccc(N=Cc2c(O)[nH]c(=S)[nH]c2=O)cc1	nt	nt	nt	i	nt	nt
O=C(O)CCCCCCCCCCN1C(=O)/C(=C/c2cccc(Br)c2)SC1=S	nt	nt	nt	101.5	nt	nt
CCOc1ccc2nc(SCc3ccc(C(=O)OC)o3)[nH]c2c1	nt	i	2.2	i	i	i
CCCc1c(C)nc2c(Cl)cccc2c1SCC(=O)O	nt	nt	nt	i	nt	nt
O=C(Nc1ccc(I)cc1Cl)c1ccc([N+](=O)[O-])cc1	nt	nt	nt	88	nt	nt
CC(=O)Nc1ccc(S(=O)(=O)N2CCc3ccccc3C2)cc1	i	-8.8	i	nt	nt	nt
